Sampled rows, rich in hits. Any-hit rate of the full collection: about 1.5%.
PGK inhibitor: qHTS Assay to Find Inhibitors of Phosphoglycerate Kinase | PGK/GAPDH coupled, Kinase-Glo luminescence, 60 min | Potency, µM (highest dose often 57.5 µM), most hits filed as inhibitors | actives 0.043% (n = 380,000) | AID 602233, 2012; further: nearly all actives have a fitted effect of over 60% in size
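Luminescent ATP detection (Kinase-Glo Plus) follows a 60-minute room-temperature incubation, with wells lacking PGK as controls. Buffer: 100 mM TEA (pH 7.6), 5 mM MgCl2, 0.01% Tween-20. Coupling enzyme GAPDH (100 nM final) supplies unstable 1,3-BPG in-well.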
WRN inhibitor: qHTS for Inhibitors of WRN Helicase; Potency, µM (top dose mostly 114 µM), usual class: inhibitors; WRN helicase unwinding, fluorescent forked duplex, kinetic; Bifunctional 3'-5' exonuclease/ATP-dependent helicase WRN (Homo sapiens), Q14191; actives 0.46% (n = 360,000); further: nearly all actives have a fitted effect of over 55% in size
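Kinetic fluorescence helicase assay: unwinding of a quenched forked DNA duplex (100 nM final) with 2 mM ATP final raises red fluorescence (525/598 nm). Compounds sat 15 min at room temperature with 20 nM WRN beforehand.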
PI5P4Ka inh: qHTS for Inhibitors of phosphatidylinositol 5-phosphate 4-kinase (PI5P4K). Phosphatidylinositol 5-phosphate 4-kinase type-2 alpha (Homo sapiens), P48426. PI5P4Kalpha enzyme, ADP-Glo luminescence, 60 min; hits give low values. max response, %. actives 1.2% (n = 330,000). AID 652105, 2013; active means max response of -50% or lower; inconclusive means between -30% and -50%; inactive means -30% or higher; further: value at the top dose of about 77 µM
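qHTS, 1536-well: enzyme/substrate mix, compound by pin tool, 5 microM ATP final; RT 60 min; ADP-Glo reagents 1 (45 min) then 2 (30 min); luminescence.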
TDP1 inh: qHTS Assay for Inhibitors of Tyrosyl-DNA Phosphodiesterase (TDP1). Tyrosyl-DNA phosphodiesterase 1 (Homo sapiens), Q9NUW8. recombinant TDP1, AlphaScreen DNA substrate cleavage. Potency, µM (titrated, usually from 130 µM), most hits filed as inhibitors. actives 0.28% (n = 350,000). AID 485290, 2010; further: nearly all actives have a fitted effect of over 40% in size
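Enzyme-compound mixtures sat 15 min at room temperature, followed by a 5 min reaction with 15 nM final substrate and 10 min with AlphaScreen beads. Recombinant human Tdp1 was used at 1 nM final.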
Tb PFK inh: qHTS Assay to Find Inhibitors of T. brucei phosphofructokinase. Potency, µM (top dose mostly 57.5 µM), most hits filed as inhibitors. ATP-dependent 6-phosphofructokinase (Trypanosoma brucei brucei), O15648. actives 0.17% (n = 330,000). T. brucei PFK, ADP-Glo luminescence; further: nearly all actives have a fitted effect of over 60% in size
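Activity is normalized to no-enzyme wells (full inhibition) and 1.25 nM enzyme wells (no inhibition). Reaction: 0.5 mM F6P, 0.1 mM ATP, 45 min RT, ADP-Glo luminescence; concentration-response curves fitted and classed by quality.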
FEN1 inh-1: qHTS Assay for the Inhibitors of Human Flap endonuclease 1 (FEN1) | P39748 | Recombinant FEN1 flap cleavage, fluorescence, 15 min | Potency, µM (titrated, usually from 114 µM), usual class: inhibitors | actives 0.35% (n = 390,000) | AID 588795, 2011; further: nearly all actives have a fitted effect of over 65% in size
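Quantitative HTS format: each compound was titrated, incubated with 10 nM nuclease for 15 min at room temperature, then challenged with flap substrate at 50 nM final. Signal change over 15 min gave concentration–effect curves.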
FEN1 inh-2: qHTS Assay for the Inhibitors of FEN1: Confirmatory Assay for Cherry-picked Compounds | shares compounds with FEN1 inh-1 | FEN1 flap cleavage, TAMRA/BHQ2 fluorogenic DNA substrate | Potency, µM, hits mostly inhibitors | actives 79% (n = 880) | AID 720498, 2013; further: nearly all actives have a fitted effect of over 60% in size
Numbers stand for hits; – = inactive; ? = inconclusive; · = no result shown; [ ] = dose if it differs, or a comment. Unless noted, the call rests on the fitted dose curve; in most records, active means well fitted curve in the direction sought with a large enough effect; inconclusive means small, poorly fitted or top-dose-only effect, or another doubt; inactive means no such curve, though single readings can be large; an effect the other way counts as inactive or inconclusive.

SMILES	PGK inhibitor	WRN inhibitor	PI5P4Ka inh	TDP1 inh	Tb PFK inh	FEN1 inh-1	FEN1 inh-2
O=C(O)CN1C(=O)/C(=C/c2ccc(-c3cccc(Cl)c3)o2)SC1=S	·	·	·	–	·	·	·
COc1ccc(/C=N/NC(=O)c2[nH]c3ccc(Cl)cc3c2-c2ccccc2)c(C(=O)O)c1OC	–	?	–	·	–	?	37.9
Cc1cc(C)n(-c2nc(N(c3ccccc3)c3ccccc3)nc(-n3nc(C)cc3C)n2)n1	–	–	·	–	–	–	·
O=C1c2ccccc2C(=O)c2c(O)ccc(O)c21	·	·	·	–	·	·	·
Cc1ccc(-n2c(O)c(C=Nc3ccccc3-c3n[nH]c(=S)[nH]c3=O)c3ccccc3c2=O)cc1C	–	79µM	-81	–	–	50µM	67
Cc1cccc2nc(-c3cccc(NC(=O)c4ccc(Cl)cc4)c3)cn12	–	–[11.6 µM]	–	–	–	?	60.1
CC(=O)Nc1sc2c(c1-c1nc3ccccc3s1)CCN(C(C)C)C2	–	–	–	·	–	?	12
COc1ccc(-c2cn3c(n2)sc2cc(C(=O)NCCCN4CCCCC4)ccc23)cc1	–	·	·	–	·	–	67.5
CCN1/C(=C/c2ccc3cc(C)ccc3[n+]2CC)Sc2ccccc21	–	?	–	–	–	?	19
COc1ccc2sc(/C=C/c3ccccc3O)[n+](C)c2c1	–	?	–	–	–	40µM	85
O=C1NC(=O)/C(=C\c2ccc(O)cc2O)S1	–	35.5µM	-91.9	·	–	15.8µM	67.5
COc1ccc(-c2cn3c(n2)sc2cc(C(=O)NCCCN4CCCCCC4)ccc23)cc1	–	·	·	–	·	–	37.9
CN1CCc2c(sc(/N=C/c3c[nH]c4ccccc34)c2C(N)=O)C1	–	–[11.6 µM]	–	?	?	?	76
CN(C)CCCNc1nccc(N2CCN(C)CC2)n1	·	·	·	·	·	–	·
COc1cc(/C=C2\SC(=S)N(NS(=O)(=O)c3ccc(C)cc3)C2=O)ccc1O	–	44.7µM	-68.5	–	–	–	67.5
CN1CCc2c(sc(/N=C/c3c[nH]c4ccccc34)c2C#N)C1	–	–	–	·	–	?	?
CCN1CCc2c(sc(NC(=O)CSc3ccccc3)c2-c2nc3ccccc3s2)C1	–	·	·	–	·	–	·
Nc1nc(-c2ccco2)c(-c2ccco2)s1	–	–	?	–	?	–	·
O=c1cc(-c2ccc3c(c2)OCCO3)oc2ccc(Cl)cc12	–	–	–	–	–	–	·
CCc1c(C)c2ccccc2[nH]c1=O	·	·	·	·	·	–	·
COCCN1Cc2cc3cc(C)ccc3nc2SC1=Nc1ccc(OC)cc1	–	–	–	–	–	–	·
CCOc1cc(/C=C2\SC(=S)N(NC(=O)c3cccnc3)C2=O)ccc1O	–	56.2µM	–	–	–	?	84.9
CC/C(=C(/c1ccccc1)c1ccc(OCCN(C)C)cc1)c1ccccc1	·	·	·	–	·	·	·
O=C1NC(=O)/C(=C/c2ccc(-c3cc(C(=O)O)ccc3Cl)o2)S1	?	–[11.6 µM]	-81.9	31.6µM	–	20µM	37.9
O=S1(=O)N=C(Oc2ccc(-c3ccccc3)cc2)c2ccccc21	·	·	·	–	·	·	·
SMILES	PGK inhibitor	WRN inhibitor	PI5P4Ka inh	TDP1 inh	Tb PFK inh	FEN1 inh-1	FEN1 inh-2
Cc1cc2nc3c(=O)[nH]c(=O)[nH]c3nc2c([N+](=O)[O-])c1N	?	50µM	-76	40µM	–	45µM	38
CC(=O)Nc1ccc(C=NNc2ccc(S(=O)(=O)Nc3ccccc3C(=O)O)cc2[N+](=O)[O-])cc1	–	?	-92	–	–	50µM	85
O=S1(=O)CCOC[C@H](c2ccccc2)N1Cc1ccc(Cl)cc1Cl	·	·	·	·	·	–	·
O=C(COC(=O)c1ccccc1Br)NCCC1=CCCCC1	–	–	–	–	–	–	·
CCN(c1ccccc1)S(=O)(=O)c1cc(C(=O)O)ccc1C	–	–[11.6 µM]	?	22.4µM	–	–	?
COc1ccccc1-[n+]1c(C)cc(/C=C2\Sc3ccccc3N2C)cc1C	–	?	–	–	–	?	37.9
O=C(O)c1ccc(/C=C2\SC(=S)N(NC(=O)c3ccccc3)C2=O)cc1	–	–	–	·	–	–	·
Clc1ccc(-c2nc3ncccn3c2Cl)cc1	–	–	–	–	–	–	·
COc1ccc(C)cc1S(=O)(=O)NCC(c1cccs1)S(=O)(=O)c1ccc(C)cc1 (centres undefined)	–	·	·	–	·	–	·
COC(=O)/C=C1\SC(=NC(=O)c2ccc(OC)cc2)NC1=O	–	–	–	–	–	–	·
O=C(COc1cccc2ccccc12)N/N=C/c1ccccc1OCc1ccc(C(=O)O)cc1	–	–[11.6 µM]	–	–	–	?	85
O=C(OCc1cc(=O)n2c(n1)sc1ccccc12)c1ccc(O)cc1	–	–	–	–	–	–	·
CC(C)CO/N=C1/C[C@@H](O)[C@@H](O)[C@@H]2[C@@H]3C(=O)N(c4cccc(Oc5ccccc5)c4)C(=O)[C@H]3CC[C@H]12	·	·	·	–[21 µM]	·	·	·
O=C(CC(NC(=O)c1ccccc1)c1ccccc1)OCc1nc(-c2cccc(Cl)c2)no1 (centres undefined)	·	·	·	·	·	–	·
CC1=[N+](C)c2c(ccc3cccnc23)C1(C)C	–	56µM	–	–	–	45µM	43
COc1ccc2nc(C)cc(N/N=C/c3cccc(OC)c3O)c2c1	–	?	–	·	–	14.1µM	9.53
COc1cccc(/C=C/c2nccc3ccccc23)c1OC	·	·	·	·	·	–	·
CN1\C(=C/C=C/C=C/C=[N+](C)C)C(C)(C)c2ccccc21	?	4.2µM	?	–	–	89µM	85
CCN=c1scc(C)n1/N=C/c1ccc(O)c(O)c1O	–	22µM	-51	–	–	?	?
c1nc(NCc2ccoc2)c2cc(-c3ccc4c(c3)OCO4)ccc2n1	·	·	·	–	·	·	·
CC(OC(=O)c1ccc([N+](=O)[O-])o1)C(=O)NC1CCCCC1C (centres undefined)	–	–	–	–	–	13µM	6
CO[C@H]1COC(=O)C/C=C\[C@@H](C)COC(=O)[C@@H](CCSC)NC(=O)C/C=C\[C@@H]1C	·	·	·	–[21 µM]	·	·	·
Oc1ccc(CCc2ccccc2F)c2cccnc12	·	·	·	–	·	·	·
COc1cc(/C=C2\SC(=S)N(NC(=O)c3ccncc3)C2=O)ccc1O	–	50.1µM	–	–	–	?	75.7
N#CN1CCC(NC(=O)c2cccc(F)c2)CC1	·	·	·	–	·	·	·
CCOC(=O)C1=C(C)N=c2s/c(=C\c3ccc(OCC(=O)O)cc3)c(=O)n2C1c1ccc(Cl)cc1 (centres undefined)	?	?	–	·	?	?	76
